Measured values: PubChem BioAssay AID686979 (National Center for Advancing Translational Sciences (NCATS), 2013)
Several values for one entry are separate records, joined by “and”; a condition that tells them apart may be missing. Equal values may be shown once. Screen size: about 420,000 compounds; about 50,000 (12%) were called active. About 26% were inconclusive and are not listed. The sample as a whole holds a higher share of actives than the screen did. A number with no mark means an inactive call. The call rests on the fitted dose curve; in most records, active means well fitted inhibition curve with a large enough effect; inconclusive means small, poorly fitted or top-dose-only effect; inactive means flat fitted curve, though single readings scatter.

assay: qHTS for Inhibitors of human tyrosyl-DNA phosphodiesterase 1 (TDP1): qHTS in cells in presence of CPT; settings: chicken DT40 Tdp1-/-;hTDP1 cells + 20 nM CPT, ATP luminescence, 48 h; series mostly up to 46.2 µM; activity change, negative = growth inhibition: at the top concentration; further: nearly all actives have a fitted effect of over 55% in size
Procedure, shortened: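 Cell growth measured by CellTiter-Glo luminescence after a minimum 48 h, 37 C compound exposure with 20 nM CPT in Tdp1-knockout DT40 cells stably expressing hTDP1, seeded 400/well; qHTS titration format.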
On the % scale 0 is the no-effect control and ±100 the full control effect; potency means the concentration at half of the fitted maximal effect.

Compound	activity change, negative = growth inhibition	Potency
COc1ccccc1NC(=O)c1oc2ccccc2c1NC(=O)C(C)C		10.3 µM (active)
COCC1CCCN(Cc2nc(-c3ccc4c(c3)OCO4)no2)C1 (stereo not given)	9.31%	
CC(=O)NCCC(=O)Nc1cc(S(=O)(=O)N2CCCCC2)ccc1Oc1cccc(C)c1	-10.8%	
O=C(NCC(=O)N1CCCC(C(F)(F)F)C1)c1ccccc1F (stereo not given)	-11.4%	
CCC(=O)Nc1nnc(S(=O)(=O)N2CCCc3ccccc32)s1	-15.7%	
O=C(CCNC(=O)c1ccccc1)NN=Cc1ccc(Br)o1	0.385%	
O=C(COC(=O)c1cc(=O)[nH]c2ccccc12)NCc1cccc(Cl)c1	-26.8%	
O=S(=O)(c1ccc(F)cc1)N1CCN(Cc2ccccc2C(F)(F)F)CC1	-16%	
COc1cccc(/C=C2\Sc3ccc(C(=O)NCC4CCCO4)cc3N(C)C2=O)c1 (stereo not given)		18.4 µM (active)
CCN(CC)C(=O)C1=C(C)N(Cc2ccc(OC)cc2)C(=O)C(CC(=O)NCc2ccco2)C1 (stereo not given)	-18.4%	
COc1ccc(/C=C/C(=O)c2cc(Br)ccc(=O)c2O)cc1		14.6 µM (active)
Cc1ccccc1S(=O)(=O)NC(=O)C1(C)CCN1C(=O)C1(c2ccc(Cl)cc2)CC1 (stereo not given)	-23.7%	
CN(CC(=O)Nc1ccccc1F)CC(=O)Nc1ccccc1Br	-2.65%	
Cn1cc(S(=O)(=O)N2CCC(Cc3ccccc3)CC2)c(=O)n(C)c1=O	-4.97%	
CN(C1CCS(=O)(=O)C1)S(=O)(=O)c1ccc2ccccc2c1 (stereo not given)	-5.3%	
O=C(Nc1nnc(S(=O)(=O)N2CCOCC2)s1)c1cccc(Br)c1	-29.9%	
CC(=O)Nc1ccc(S(=O)(=O)NC(C)C(=O)OCC(=O)NC2CCCC2)cc1 (stereo not given)	-4.92%	
CCc1ccc(NC(=O)N2CCc3ccccc3C2)cc1	-21.3%	
CCOC(=O)c1ccccc1NC(=O)c1nn(-c2ccc(OC)c(Cl)c2)c(=O)c2c1c1ccccc1n2C	13.7%	
COc1ccccc1C(=O)CSc1cccc[n+]1[O-]	2.9%	
C=CCNC(=O)c1ccccc1SCc1c(C)noc1C	1.92%	
COc1ccc(CCNc2ncnc3sc(C(=O)N4CCCC4)c(C)c23)cc1OC	3.59% [at 9.04 µM]	
O=C(NCc1ccc(F)cc1)c1cc(C2CCCCN2C(=O)C2CCCCC2)on1 (stereo not given)		18.4 µM (active)
COc1ccc(S(=O)(=O)NCC(c2ccc(N(C)C)cc2)N2CCCC2)cc1 (stereo not given)	-7.81%	
NC(=O)C(Cc1ccccc1)NC(=O)C12CC3CC(CC(C3)C1)C2 (stereo not given)	-17.9%	
COc1ccc(-c2nc(Cn3c(=O)cc(C)c4c(C)nn(-c5ccccc5)c43)c(C)o2)cc1OC	-1.38%	
Nc1ccccc1-c1nc2ccncc2[nH]1	-25.7%	

Compound	activity change, negative = growth inhibition	Potency
Cc1ccc(-n2nnnc2CNC(=O)c2ccccc2C)cc1C	-8.98%	
CCn1c2c(c(=O)n3ncc(C(=O)N4CCN(c5ccccc5)CC4)c13)CN(Cc1ccc(OC)cc1)CC2		16.4 µM (active)
Cc1c(Cl)cccc1NC(=O)NCCCN1CCCC1=O	-4.46%	
COc1ccc(CCNC(=O)c2cnc(Cl)c(Cl)c2)cc1	5.15%	
CC(NC(=O)c1ccco1)C(=O)Nc1nc(-c2ccccn2)cs1 (stereo not given)		5.8 µM (active)
C=CC[C@@H](CC(=O)N[C@H](CO)Cc1ccccc1)C(=O)N[C@H](C)COC(=O)[C@@H](CC=C)Cc1ccc(F)cc1		20.6 µM (active)
Cc1nc2ccccc2c(C(=O)O)c1-c1ccccn1	-9.02%	
COc1cc(Br)cc2cc(S(=O)(=O)c3ccccc3)c(=O)oc12	-17.1%	
Cc1ccc(S(=O)(=O)N2CCCCC2)cc1NC(=O)CCNC(=O)c1ccccc1Cl	-14.2%	
COc1ccc(C)cc1NC(=O)CCCN1C(=O)NC(C)(C)C1=O	-10.6%	
O=C(NCCS(=O)(=O)NCc1ccc(Cl)cc1)c1ccccc1	-3.08%	
CCOC(=O)CSc1nc2sc3c(c2c(=O)[nH]1)CC(C)(C)OC3		inactive
Cc1nnsc1C(=O)NCc1c(F)cccc1Cl	-1.82%	
CCN(CC)C(=O)[C@H]1CC(CC(=O)NCc2ccco2)C(=O)N2CCc3c([nH]c4ccccc34)[C@]12C (stereo not given in full)	-24.8%	
O=C(Nc1ccncc1)c1ccc(Cl)c([N+](=O)[O-])c1		11.6 µM (active)
CCCCNC(=O)OC1CC2CC1[C@H]1CCCCN1C2=O (stereo not given in full)	3.61%	
Cc1[nH]c2ccccc2c1C(=O)CN1CCCC(C)C1 (stereo not given)	4.31%	
C=CCOc1ccccc1/C=N/NC(=O)Cc1ccccc1	-0.93%	
COC(=O)c1ccc(COC(=O)c2cnccn2)cc1	13.1%	
COc1ccc(Cn2ccn(CC(=O)Nc3cc(C)ccc3C)c(=O)c2=O)cc1	15.1%	
Nc1ccn(CC(=O)N2CCN(c3ccccn3)CC2)c(=O)n1	9.16%	
COc1cc(/C=N/N=C(\N)c2nonc2N)cc(OC)c1OC	-16.6%	
CC(=O)N1CCCc2cc(S(=O)(=O)N3CCCC(C(=O)N4CCN(c5cccc(Cl)c5)CC4)C3)ccc21 (stereo not given)		2.31 µM (active) and 8.2 µM (active)
CCOCCCN1C(=O)C2C(C(=O)Nc3ccc(OCC)cc3)C3C=CC2(O3)C1C(=O)NC1CCCCC1 (stereo not given)	2.43%	
COc1cccc2c(N/N=C/c3ccco3)cc(C)nc12	-2.9%	
COc1ccc(C(CNC(=O)c2cccnc2SC)N2CCOCC2)cc1 (stereo not given)	-20.3%	
NNc1cccc(C=Cc2ccccc2)cc1=O		2.06 µM (active)

Compound	activity change, negative = growth inhibition	Potency
COc1ccccc1NS(=O)(=O)c1ccc(C)c(C(=O)NNC(=O)c2csc(N3CCOCC3)n2)c1	0.108%	
O=C(NCc1cccs1)C(=O)NCC1OCCCN1S(=O)(=O)c1ccc(F)cc1 (stereo not given)	-20.4%	
COc1ccc(S(=O)(=O)n2cnc3ccccc32)c(C)c1		18.4 µM (active)
OCCc1ccc(NCCc2ccco2)cc1	-0.916%	
CSc1ccc(CN2CCC2(C)C(=O)NCc2ccccc2Br)cc1 (stereo not given)		18.4 µM (active)
CN(C(=O)COc1nnc(-c2cccs2)c(-c2cccs2)n1)c1ccccc1		23.1 µM (active)
CCOC(=O)Cn1c(O)c(N=NC(=O)CNC(=O)Cc2ccccc2)c2ccccc21	-17.9%	
COc1cc(NC(=O)CN(C)S(=O)(=O)c2ccc3nc(C)sc3c2)cc(OC)c1	4.15%	
O=C(CSc1ccc(-c2ccc(Br)cc2)nn1)NCC1CCCO1 (stereo not given)	-19.8%	
CC(OC(=O)c1cccnc1Cl)C(=O)NC1CCCCC1 (stereo not given)	2.06%	
COc1cccc(C(=O)NNC(=O)c2cccc(F)c2)c1	0.0986%	
COCCNC(=O)c1ccc2nc(Cc3ccc(OC)c(OC)c3)oc2c1	-0.805%	
CSc1cccc(NC(=O)C2CCCN2S(=O)(=O)c2ccc3c(c2)CCC(=O)N3)c1 (stereo not given)	-21.6%	
CCOc1ccccc1NC(=O)Cn1c(=O)n(Cc2ccccc2)c(=O)c2c(C)c(C(=O)N(C)C)sc21	-23.6%	
O=C(CN1CCN(C(=O)c2cccc(F)c2)CC1)Nc1ccccc1F	0.779%	
COC(=O)CSc1nc2ccccc2c(=O)n1Cc1ccccc1	0.481%	
CC1(C(=O)NS(=O)(=O)c2ccccc2)CCN1C(=O)C/C=C/c1ccccc1 (stereo not given)	-13.3%	
Cc1ncn(C23CC4CC(CC(O)(C4)C2)C3)n1	2.94%	
O=C(Nc1ccc(F)cc1)N1CCN(c2ccc(F)cc2)CC1	19.6%	
O=C(c1cccc([N+](=O)[O-])c1)N1CCN(Cc2ccccc2)CC1	11.9%	
O=C(CN1CCOCC1)N/N=C/c1ccc(-c2ccc(Br)cc2)o1	15.3%	
CC(C)OC(=O)CN1C(=O)c2ccccc2C1=O	-3.69%	
Cc1ccc(Cn2c(=O)n(Cc3nc(-c4ccccc4)no3)c(=O)c3cc4c(cc32)OCO4)cc1	-3.36%	
c1ccc(-n2nnnc2NC2CCCCCC2)cc1	-24.8%	
O=C(Cn1c2[n+](c3ccc(C(F)(F)F)cc31)CCCCC2)Nc1c(F)cccc1F	0.326%	
CCOc1ccc(C(=O)NC(=S)Nc2ccc(N3CCOCC3)c(Cl)c2)cc1[N+](=O)[O-]		0.146 µM (active)
CCOC(=O)N1CCC(NC(=O)C(NS(=O)(=O)c2ccc3c(c2)CCN3C(=O)CC)C(C)C)CC1 (stereo not given)	-1.88%	

Compound	activity change, negative = growth inhibition	Potency
Cc1ccccc1OCC(=O)NNC(=O)c1cc(S(=O)(=O)N(C)C)ccc1N1CCCC1	-16.2%	
Cc1sc(NC(=O)C2=COCCO2)c(C#N)c1C	-13.9%	
Cc1ccc(NC(=O)CN2CCC(C(N)=O)CC2)cc1[N+](=O)[O-]	-17.2%	
Cc1ccc(NC(=O)CSc2sc3c(O)cc(=O)[nH]c3c2C#N)cc1C	-2.41%	
Cc1cccc(NS(=O)(=O)c2cc(Cl)ccc2Cl)n1	16.8%	
O=C(CCCn1c(=O)[nH]c2cc(Cl)ccc2c1=O)NCCN1CCN(c2ccccc2)CC1		23.1 µM (active)
C=C(C)C(=O)O[C@H]1C/C(C)=C\C(=O)/C=C(\C)[C@H](O)[C@@H]2OC(=O)C(=C)[C@@H]21		0.58 µM (active)
CCNCc1cc2cc(C)ccc2[nH]c1=O		18.4 µM (active)
COc1cc(NC(=O)c2ccc(CNc3c(N4CCCC4)c(=O)c3=O)cc2)cc(OC)c1OC	1.21%	
CCOC(=O)c1cc(-c2sc(NC(=O)c3ccccc3)nc2C)n(Cc2ccccc2)n1		16.4 µM (active)
CN(Cc1cn(Cc2ccc(C(F)(F)F)cc2)nn1)C1CN(Cc2cn(Cc3ccc(C(F)(F)F)cc3)nn2)S(=O)(=O)C1 (stereo not given)		6.51 µM (active)
COC(C[C@H](O)CC(=O)[C@@H](C)OCc1ccccc1)OC	-0.491%	
CCCCNC(=O)CSc1nnc(-c2ccco2)n1C	-3.19%	
O=C(Nc1cccc(F)c1)[C@@H]1CCCN1	2.38%	
OCC[C@H]1C[C@@H](O)[C@H](O)[C@]2(OCCCc3ccccc32)O1	-25.4%	
Cc1cc(S(=O)(=O)N2CCOCC2)ccc1OCC(=O)Nc1cccc(C(F)(F)F)c1	-10.3%	
Cc1ccc(-c2n[nH]c(=S)n2/N=C/c2cc3c(cc2[N+](=O)[O-])OCO3)cc1	-1.27%	
COc1ccc(C(=O)CC(=O)c2ccc(C)cc2)c(O)c1		4.61 µM (active)
Cc1cccc(OCc2nnc(SCC(=O)N3CCN(C(=O)c4ccco4)CC3)n2C)c1C	-0.881%	
Cc1cccc(C)c1NC(=O)CSc1nc2c([nH]1)c(=O)n(C)c(=O)n2C	-0.0789%	
Cc1cccc(NC(=O)CSc2ncc(-c3ccccc3)[nH]2)c1C		25.9 µM (active)
Cc1cs/c(=N\N=C\c2ccc(O)cc2)n1Cc1ccco1	-14.2%	
COc1ccc(CCNC(=O)CCn2c(=O)oc3ccccc32)cc1OC	-8.19%	
O=C(CCN1C(=O)[C@@H]2Cc3ccccc3CN2C1=O)NCc1ccccc1	-0.237%	
